# Measurements taken from PubChem BioAssay AID1259343 (VanderVen Lab, College of Veterinary Medicine, Cornell …, 2017).
# Out of some 6,200 compounds screened, about 2,900 (47%) were called active. So high a share suggests a set chosen from earlier hits. The list shows a part of the results. Values without a mark were called inactive. Cut-off read from the data, not from the text of the source: active = inhibition above about 50%; inactive = the rest.
# Assay: Mycobacterium tuberculosis growth inhibition, primary screen (AID 1259343)
# Settings: inhibition: at 10 µM, stronger effect = higher value; outcome: 10 uM
row,SMILES,inhibition
1,Fc1ccc(F)c(NC(=S)NC2CCCCC2)c1,42%
2,CC(C)CCNC(=O)c1csc(-c2ccccc2)n1,-48.7%
3,Clc1ccc(-n2cccc2CN2CCc3c([nH]c4ccccc34)C2c2ccccn2)nc1 (stereo not given),37.9%
4,CC(C)CCn1c(SCC(=O)NC(C)(C)C)nc2cc(Cl)ccc2c1=O,88.4% (active)
5,O=C(CSc1ncnc2c1oc1ccccc12)Nc1ccc2c(c1)OCO2,47.2%
6,Ic1cccc(-c2nnc(-c3ccccc3)o2)c1,103% (active)
7,COc1ccc(OCc2cc(C(=O)NCc3cccc(F)c3)no2)c(Cl)c1,34.7%
8,CC1CCN(S(=O)(=O)N2CCCC(c3cc4ccccc4[nH]3)C2)CC1 (stereo not given),73.2% (active)
9,CC(=O)O[C@H]1CC[C@@]2(C)C(=CC[C@@H]3[C@H]2CC[C@]2(C)C(c4cccnc4)=CC[C@@H]32)C1,27.2%
10,CCCc1cc(=O)[nH]c(-n2nc(C)cc2NC(=O)c2cccc(Cl)c2)n1,101% (active)
11,CC(C)(C)OC(=O)Nc1ccc(Nc2cc(-c3ccc(F)c(F)c3)ncn2)cc1,16.4%
12,O=C(Nc1ccc(Oc2ccccc2F)cc1)C1CCN(C(=O)C#Cc2ccccc2)CC1,89.6% (active)
13,COc1cccc(CNc2nccn(-c3cccc(Cl)c3)c2=O)c1,13.4%
14,O=C(CC1CC2CCC1C2)N1CCN(c2ccccc2O)CC1 (stereo not given),85.9% (active)
15,O=[N+]([O-])c1cccc(-c2csc(Nc3ccc(Cl)cc3)n2)c1,88.3% (active)
16,O=C(Nc1nc(-c2c[nH]c3ccccc23)cs1)c1ccc(F)cc1Cl,17%
17,CC(C)Nc1nc(-c2ccc(Br)s2)cs1,17.8%
18,CCN(Cc1cccc(C(N)=O)c1)c1ccccc1C,27.3%
19,Cc1nc(N)sc1-c1ccc([N+](=O)[O-])o1,-7.32%
20,CCOC(=O)C1=C(O)/C(=C\c2cccc(C)n2)SC1=Nc1cccc(F)c1,-12.2%
21,FC(F)(F)c1ccc(Cn2ccnc2CNC2CCCCC2)cc1,21.3%
22,O=C(c1ccc(Cl)cc1)c1c(O)cc(-c2ccc(Cl)cc2)oc1=O,84% (active)
23,CCS(=O)(=O)c1ccc(NC(=O)Cc2ccc(Cl)c(Cl)c2)cc1,41.3%
24,Cc1ccccc1Cn1nc(-c2cccs2)ccc1=O,89.9% (active)
25,Cc1sc2ncnc(N(C)Cc3nc(C4CC4)no3)c2c1C,-15.9%
26,CCN1C(=O)SC(Nc2ccc(OC)cc2)C1=O (stereo not given),78.9% (active)
27,COCC(=O)Nc1nc2cc(C(F)(F)F)ccc2n1Cc1ccco1,62.6% (active)

row,SMILES,inhibition
1,CN(C)C(=O)CSc1nnc(-c2ccc(Cl)cc2)n1C,0.36%
2,O=C(NCCc1ccc(Cl)cc1Cl)c1cn[nH]c1,91.4% (active)
3,O=C1NC(=S)NC(=O)C1=Cc1ccc(OCc2ccc(Cl)cc2)cc1,97.1% (active)
4,N#Cc1ccc(C2C=C(c3ccc(Br)cc3)Nc3nc(C(F)(F)F)nn32)cc1 (stereo not given),90.9% (active)
5,CC(=NCCCn1ccnc1)c1c(-c2ccccc2)[nH]n(-c2nc3ccccc3s2)c1=O,52.5% (active)
6,CNC(Cc1ccc(Br)cc1)Cc1ccc(Br)cc1,68.1% (active)
7,Cc1cccc(C(=O)O)c1O,23.2%
8,CN(C)CC[C@H](c1ccc(Cl)cc1)c1ccccn1,35.8%
9,CC1=CCCC(C)(C)C1C=CC(C)=NNc1nc2ccccc2[nH]1 (stereo not given),36.3%
10,O=C(CN1CCc2ccccc2C1)Nc1nc(-c2cc3ccccc3o2)cs1,5.08%
11,CCN1CCc2c(sc(NC(=O)c3ccc(OC)c(OC)c3)c2-c2nc3ccccc3s2)C1,28.1%
12,O=C1CC(=O)CC2(CCCC2)C1,22.1%
13,CN=c1scc(-c2ccc(OC(F)F)cc2)n1N=Cc1cccc(O)c1O,98.9% (active)
14,O=C(Nc1ccc(-c2cscn2)cc1)C1CCCN(C(=O)c2cccs2)C1 (stereo not given),58.2% (active)
15,O=C(CN(C1CCCCC1)C1CC1)Nc1ccc(Cl)cn1,37.5%
16,Oc1ccc(CCNc2nccc(C3CCCC3)n2)cc1,51.5% (active)
17,Cc1nn(C)c(Cl)c1CNc1ccccc1,5.19%
18,CCNC(=S)n1ncc(C(=O)OCC)c1N,-17%
19,O=C(NCc1ccc2c(c1)OCO2)c1cccs1,52.8% (active)
20,O=C(C=Cc1ccco1)NC12CC3CC(CC(C3)C1)C2,67.6% (active)
21,CN(c1ccc(C(N)=O)nn1)C1CCc2ccccc2C1 (stereo not given),60.2% (active)
22,CCOC(=O)NC(O)C(F)(F)C(F)(F)C(F)(F)C(F)(F)C(F)(F)C(F)F (stereo not given),27.7%
23,C(=Nn1c(-c2ccccc2)csc1=NCc1ccccc1)c1cccnc1,28.2%
24,O=C(O)c1cc2c(ccc3cc(Br)ccc32)oc1=O,47.8%
25,Cc1nn2c(=O)[nH]c(SCc3cccnc3)nc2c1-c1ccccc1,33.2%
26,COc1cccc(Nc2ccc3c(-c4ccccc4)noc3n2)c1OC,70.1% (active)
27,O=C(O)C1CCCN1S(=O)(=O)c1cccs1 (stereo not given),-0.47%

row,SMILES,inhibition
1,COc1ccc(Oc2ccc(C(=O)N[C@H]3CCCC[C@@H]3O)cc2)cc1,80.8% (active)
2,COC(=O)c1ccccc1NC(=O)c1cc(-c2cccs2)n(C2CCS(=O)(=O)C2)n1 (stereo not given),42.9%
3,O=C(CSc1nnc(SCc2ccccc2)s1)NN=Cc1ccc([N+](=O)[O-])cc1,83.1% (active)
4,Cc1cc(=O)[nH]c(-n2nc(C3CC3)cc2NC(=O)COc2ccc(F)cc2)n1,99.9% (active)
5,Cc1cc(Br)c2c(c1)C1(OCCO1)C(=O)N2,-4.59%
6,CCc1cn[nH]c1C1CCN(c2noc(-c3ccccc3)n2)CC1,20.9%
7,CCOc1ccccc1NC(=O)N1CCN(CCCOC(c2ccc(Cl)cc2)c2ccc(Cl)cc2)CC1,16.6%
8,N#CCSc1nnnn1-c1ccc(O)cc1,-12.8%
9,Oc1ccc2ccccc2c1C=NC1CC1,37.4%
10,CCOC(=O)CNC(=O)CSc1ncnc2c1nnn2Cc1ccc(F)cc1,-15.9%
11,CC(=O)Oc1ccc2c(=O)oc(COc3ccc(C)c(C)c3)nc2c1,60.8% (active)
12,Cc1c(C(=O)NCc2ccc(Cl)c(Cl)c2)sc(=O)n1Cc1cccc(F)c1,41.3%
13,CC(NC(=O)CCl)c1cccc2ccccc12 (stereo not given),86.2% (active)
14,COc1cc(OC)nc(Nc2nc(C(N)Cc3ccc(Cl)cc3)cs2)n1 (stereo not given),93.6% (active)
15,Cc1cc(=O)[nH]c(-n2nc(-c3cccs3)cc2NC(=O)CC(C)(C)C)n1,-0.63%
16,O=C(Nc1ccc(SC(F)F)cc1)c1ccc(-n2cncn2)cc1,52.4% (active)
17,O=c1c2ccccc2oc2nc(C3CCCCC3)n(Cc3ccccc3)c(=O)c12,-13.4%
18,CCOC(=O)C1C(=O)CC(O)(c2ccc(Br)cc2)CC1C=C(Cl)Cl (stereo not given),34%
19,CCc1c(C)nc(-n2nc(C)cc2NC(=O)c2cc3ccccc3o2)[nH]c1=O,-38.5%
20,Cc1ccccc1C1c2ccsc2CCN1C(C)C(=O)N1CCCN(S(=O)(=O)c2ccc(C(C)(C)C)cc2)CC1 (stereo not given),77.4% (active)
21,O=C(C1=C(O)C(=O)N(c2ncccn2)C1c1ccc(Cl)c(Cl)c1)c1ccco1 (stereo not given),-2.77%
22,NC(=O)c1ccsc1NC(=O)c1ccc([N+](=O)[O-])s1,-3.4%
23,CC(=NNC(=O)c1cc(-c2ccc(Cl)s2)[nH]n1)c1ccccc1O,40.9%
24,CN1C(=CC=NNc2nc3ccccc3s2)C(C)(C)c2ccccc21,97% (active)
25,Cc1ccccc1C(c1ncccc1C)N(C)C(=O)C1CCN(CCCOc2ccc(F)cc2)CC1 (stereo not given),60.1% (active)
26,O=[N+]([O-])c1ccccc1NCCNc1cccc2ccccc12,26%
27,N#CC(=Cc1ccc([N+](=O)[O-])o1)c1nc(C2CC2)cs1,-16.5%

row,SMILES,inhibition
1,O=c1[nH]c(O)c(N=Nc2ccc(SC(F)F)cc2)c(=O)[nH]1,84% (active)
2,C=CCn1c(COc2ccc3ccccc3c2)nc2ccccc21,26.8%
3,O=C(Nc1ccc(Oc2ccccc2F)cc1)C1CCN(C(=O)C2CC23CCC3)CC1 (stereo not given),91.3% (active)
4,CCCc1nnc(-c2cc3ccccc3n2C)o1,69% (active)
5,CCCCc1noc(CNc2cc(C(=O)NCC(F)(F)F)ccc2C)n1,46.7%
6,O=C(c1ccc(Cl)cc1)C1CCCN(Cc2cccc3cnccc23)C1 (stereo not given),-4.04%
7,Cc1cc2cc(C(=O)N3CCCC(C(=O)Nc4ccc(-c5ccco5)cc4)C3)ccc2o1 (stereo not given),-11.5%
8,O=C(NCc1ccccc1F)c1cccc(COCC(F)(F)C(F)F)c1,68.7% (active)
9,O=C(Nc1ccc(Oc2ccccc2Cl)cc1)N1CCOC2CCCCC21 (stereo not given),26.2%
10,CCC(CC)C(NC[c-]1[c-][c-][c-][c-]1)c1ccccc1.[Fe].[c-]1[c-][c-][cH-][c-]1 (stereo not given),36.6%
11,COC(=O)c1c(N)sc2c1CCC(C(C)(C)C)C2 (stereo not given),-34.2%
12,Cc1ccc(OCc2cc(C(=O)N(C)Cc3csc(-c4ccccc4)n3)no2)cn1,73% (active)
13,CCN1CCc2c(sc(NC(=O)c3ccc([N+](=O)[O-])cc3)c2-c2nc3ccccc3s2)C1,42.7%
14,CC1CCc2nc(NC(=O)Cc3c(F)cccc3Cl)sc2C1 (stereo not given),59.4% (active)
15,CC1CCc2onc(C(=O)Nc3nc4ccccc4n3C)c2C1 (stereo not given),7%
16,CSc1nnc(SCc2ccc([N+](=O)[O-])cc2)s1,-12.4%
17,CN(CC(=O)Nc1ccccc1Br)C1CCc2ccccc21 (stereo not given),34.1%
18,COc1ccc(Oc2ccc3c(C4CC4)noc3n2)c(F)c1,61.2% (active)
19,COCc1cccc(C(=O)Nc2nc(C3CC3)cs2)c1,5.98%
20,COCCCNC(=O)c1nn(-c2ccc(F)cc2)c2ncccc12,42.3%
21,Cc1nc(-n2nc(-c3cccs3)cc2NC(=O)c2ccccc2F)[nH]c(=O)c1C,83.2% (active)
22,COc1ccc([C@@H](C)C(=O)c2ccc(O)cc2O)cc1,64.6% (active)
23,O=C(Nc1cccc(Cl)c1)Oc1ccccc1-c1ccccc1,17.6%
24,CCn1c2ccccc2c2cc(Nc3ccnc(NCCCN4CCOCC4)n3)ccc21,53.6% (active)
